# Source: PubChem BioAssay (NCI)
# Compounds without any hit were thinned out: in the full panel of roughly 83,000, 20% have a hit.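 In brief: 96-well plates, 48 h treatment, single concentration, percent growth endpoint.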 A number with no mark means an inactive call. Activity calls are given as the source filed them. How the source made its calls: active means growth percent below 10; inactive means the rest.
# Tested on: HOP-92 NSCLC
# Test: NCI-60 one-dose screen, 48 h (100 = growth as untreated, 0 = no growth, -100 = all killed)
# Conditions: 10 µM unless noted
row,SMILES,growth
1,COC1=CC(c2ccc[nH]2)=N/C1=C\c1[nH]c(C)c(CC(=O)OCc2ccccc2)c1C,-16.8% (active)
2,O=C(CSc1nnc2sc(Nc3cccc(Cl)c3)nn12)c1ccc(F)cc1,74.5%
3,COc1ccc(C2=Nc3c(N)ncnc3NC(c3cccc(Nc4ccnc5cc(C(F)(F)F)ccc45)c3)C2)cc1 (stereo not given),31.4%
4,Nc1c(C(=O)Nc2cccc3ncccc23)sc2nc3c(cc12)C(=O)CCC3,41.8%
5,C#CCn1cnc2c(Nc3cccc(NC(=O)CCl)c3)ncnc21,35.3%
6,COc1cc2oc(-c3cccc(NC(=O)c4ccc5c(c4)OCO5)c3)cc(=O)c2c(OC)c1OC,-6.11% (active)
7,CCOC(=O)CSc1nc2sc3c(c2c(=O)n1-c1ccc([N+](=O)[O-])cc1)CCCCC3,80.3%
8,Cn1cc(-c2nn3cc(-c4ccccc4)nc3s2)c2ccccc21,71.9%
9,C=C1C(=O)O[C@H]2[C@H]1CC/C(COC(=O)NCCCCCCCCNC(=O)OC/C1=C/CC[C@@]3(C)O[C@H]3[C@H]3OC(=O)C(=C)[C@@H]3CC1)=C\CC[C@@]1(C)O[C@@H]21,-83.2% (active)
10,Oc1c(I)cc(-c2nc3ccccc3s2)cc1CN(Cc1ccccn1)Cc1ccccn1,0.23% (active)
11,Cc1ncc(C(=O)Nc2ccc(CN3CCN(C)CC3)c(C(F)(F)F)c2)cc1C#Cc1cnc(N)c2ccncc12,-52.2% (active)
12,O=C1/C(=C/c2ccc(C(F)(F)F)cc2)COc2ccc(O)c(O)c21,-13.7% (active)
13,O=C1N[C@@H]2[C@@H](O)[C@@H](O)[C@H](O)C[C@H]2c2cc3c(c(O)c21)OCCO3,-20.1% (active)

# Tested on: NCI-H522 lung
# Test: as above
# Conditions: 10 µM unless noted
row,SMILES,growth
1,CCCCCSB(SCCCCC)c1ccccc1,88.3%
2,c1ccc(CNc2ccc3nc(CCC4CCCCC4)[nH]c3c2)cc1,58.3%
3,S=c1ssnc1-c1cccs1,96.3%
4,O=C(/C=C/c1ccc(Br)cc1)c1ccc(-n2cc(CN3CCN(c4cc5c(cc4F)c(=O)c(C(=O)O)cn5C4CC4)CC3)nn2)cc1,78.3%
5,COc1ccc(Cc2cnc(NC(=O)c3sc4ccccc4c3Cl)s2)cc1,-14.2% (active)
6,N#C/C(=C\c1ccc(Cl)cc1Cl)C(=O)Nc1ncc(Cc2ccc(Cl)c(Cl)c2)s1,79.1%
7,N#Cc1c(-c2cccc([N+](=O)[O-])c2)cc(-c2ccc(Nc3nc(Nc4ccc(F)cc4)nc(Nc4ccc(F)cc4)n3)cc2)nc1N,104%
8,O=C(CCCCCCN1CC(=O)N2[C@@H](c3ccc(Cl)cc3)c3[nH]c4ccccc4c3C[C@H]2C1=O)NO,38.2%
9,CCCCCCCCn1ccc2cc(NC(=O)Cn3cc(CN4CCC(C)CC4)nn3)ccc21,18.7%
10,CCCC(O)Cn1ncc(C(=O)OCC)c1NC(=O)NCc1cccc(F)c1 (stereo not given),58.6%
11,COc1cc2c3c(c1O)-c1ccccc1[C@@H]1OC(=O)N(CC2)[C@H]31,94%
12,C/C(=C(/c1ccc(Cl)cc1)c1ccc(OCCCN(C)C)cc1)c1ccc(Cl)cc1,99.7%
13,Cc1cc(C(=O)Nc2cc(Nc3ncccc3-c3ncnc4nc[nH]c34)ccc2F)cc(C(F)(F)F)c1,63.1%
14,CCOC(=O)NN1CC(O)=C(c2nc(-c3ccc(Br)cc3)cs2)C1=N,92.1%
15,O=C1C(Cl)=C(NCCN2CCOCC2)C(=O)c2ncccc21,-74% (active)
16,O=C(Nc1ccc(F)cc1)Nc1ccccc1CNc1nc(Nc2ccc(OCCN3CCCC3)cc2)ncc1Cl,37%
17,C[C@H]1[C@H](C)CC[C@]2(C(=O)O)CC[C@]3(C)C(=CC[C@@H]4[C@@]5(C)C[C@@H](Cc6cn([C@@H]7O[C@H](CO)[C@@H](O)[C@H](O)[C@H]7O)nn6)[C@H](O)C(C)(C)[C@@H]5CC[C@]43C)[C@H]12,103%
18,COC(=O)c1ccc2c(c1)c1c(C)c3ccncc3c(C)c1n2C,6.4% (active)
19,COc1cc(C(=O)c2c(-c3ccccc3)oc3c(OC)cccc23)cc(OC)c1O,13.1%
20,C=C1C(=O)O[C@H]2[C@H]1CC/C(CNC(=O)c1cc3ccccc3[nH]1)=C\CC[C@@]1(C)O[C@@H]21,-75.4% (active)
21,O=P(O)(O)OCC1OC(n2cnc3c(NCc4ccccc4)ncnc32)C(O)C1O (stereo not given),0.67% (active)
22,CCN(CC)CCCNCc1cc(-c2ccccc2)nc2cc(Cl)ccc12,44.2%
